Measurements from PubChem BioAssay AID504607 (Sanford-Burnham Center for Chemical Genomics, 2011).
The whole screen tested about 6,200 compounds, of which about 4,800 (77%) were called active. So high a share suggests a set chosen from earlier hits. The list is a sample of the results. Values without a mark were called inactive.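 How the source made its calls: active means mean inhibition at 8 µM reaching about 37%, which flags the compound as non-specific (limit read from the data); inactive means the rest.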

Assay: luminescence decrease from intact luciferase reporter – cell-based, single concentration, SaOS-2, counter-screen for Mdm2/MdmX interaction inhibitor project, confirmation (AID 504607);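 further: p53-null SaOS-2 cells with luciferase driven by a doxycycline-inducible promoter; compound on cells about two nights before reading with doxycycline added after day one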
Settings: SaOS-2 full-length luciferase counterscreen, at 8 µM, stronger effect = higher value
For COC(=O)C1=C(c2ccc(F)cc2OCc2ccccc2)C[C@@H]2CC[C@H]1N2C(=O)NCc1ccc2[nH]ccc2c1, the inhibition was 94.7% (active). With CNC(=O)O/N=C(\N)Cc1csc2ccccc12 the inhibition was 81.2% (active). For O=C1C2(Cl)C3(Cl)C4(Cl)C(Cl)(Cl)C5(Cl)C3(Cl)C1(Cl)C5(Cl)C24Cl (centres undefined), the inhibition was 46.6% (active). In the case of O=C1NC(=O)N(CCc2ccc(F)cc2)C(=O)/C1=C/C=C/c1ccccc1, the inhibition is reported as 83.8% (active). With O=Cc1cn(Cc2ccc(F)cc2Cl)c2ccccc12 the inhibition was 35.1%. CCOc1ccc(-c2cc(C)[n+](CCN(CC)CC)c(-c3ccc(OCC)cc3)c2)cc1 gave an inhibition of 22.3%. With CCCCCCCCCCCCn1ccc(=N)cc1 the inhibition was 52.1% (active). For CNC(=O)O/N=C(\N)Cc1csc2ccc(Cl)cc12, the inhibition was 126% (active). In the case of Cc1cc2ccccn2c1C(C[N+](=O)[O-])c1c(F)cccc1Cl (centres undefined), the inhibition is reported as 29.6%.
